# The campaign covered roughly 69,000 compounds. About 1,000 (1.4%) showed an effect of 50% or more. The list comes from a sample in which strong results are over-represented; it also holds similar structures and randomly drawn compounds.
# Test system: Leishmania donovani
# Experiment: Leishmania intramacrophage assay
# Assay type: functional, organism-based
# Parameters: scale not given: in the data most compounds retested in dose-response had high values
compound,measurement,setting,value
CNS(=O)(=O)c1cccc(C(C)NCc2ccc(C)c(C)c2)c1 (configuration not stated),Percent Effect,"30.3 µM, […]",17.01%
CN(C)C(=O)N1CC2(CCNCC2)c2cc(Cl)ccc21.Cl,Percent Effect,"30.3 µM, […]",-49.76%
Cl.O=C(c1ccccc1F)N1CC2(CCNCC2)c2cc(Cl)ccc21,Percent Effect,"30.3 µM, […]",46.46%
C[C@@H](N)C(=O)N1CC2(CCNCC2)c2cc(Cl)ccc21.Cl.Cl,Percent Effect,"30.3 µM, […]",18.29%
Cc1ccc2c(c1)C1(CCNCC1)CN2C(=O)C(C)C,Percent Effect,"30.3 µM, […]",17.68%
Cl.Cl.O=C([C@H]1CCCN1)N1CC2(CCNCC2)c2cc(Cl)ccc21,Percent Effect,"30.3 µM, […]",35.2%
CC(C)C[C@H](N)C(=O)N1CC2(CCNCC2)c2cc(Cl)ccc21.Cl.Cl,Percent Effect,"30.3 µM, […]",94.41%
CCOC(=O)N1CC2(CCNCC2)c2cc(Cl)ccc21.Cl,Percent Effect,"30.3 µM, […]",67.51%
Cl.Cl.O=C([C@@H]1CSCN1)N1CC2(CCNCC2)c2cc(Cl)ccc21,Percent Effect,"30.3 µM, […]",30.82%
CCc1noc(C)c1C(=O)N(C)Cc1ncc(C)c(OC)c1C,Percent Effect,"30 µM, 30.03 µM",17.33%
CN(CCCC#N)C1CCCN(Cc2noc(C3CC3)n2)C1 (configuration not stated),Percent Effect,"30 µM, 30.03 µM",35.66%
Cc1cccnc1CC(C)N(C)C(=O)c1cccs1 (configuration not stated),Percent Effect,"30.3 µM, […]",22.03%
CNC(=O)c1cnc(/C=C/c2cc(OC)c(O)c(OC)c2)s1,Percent Effect,"30.3 µM, […]",3.705%
CCn1cc(NC(=O)C(C)n2ncc(Cl)c2C)c(C(=O)NCC(C)C)n1 (configuration not stated),Percent Effect,"30.3 µM, […]",23.51%
CC(Oc1ccc2c(c1)OCO2)C(=O)N1CCC(N2CCCC2)CC1 (configuration not stated),Percent Effect,"30.3 µM, […]",30.73%
CCN(Cc1nonc1C)C(=O)c1ccc(Br)o1,Percent Effect,"30.3 µM, […]",25.68%
O=C(O)C(F)(F)F.O=C1[C@H]2CN(CC3CCOCC3)C[C@H]2CN1Cc1cccc(F)c1,Percent Effect,"30.3 µM, […]",2.876%
O=C(O)C(F)(F)F.O=C(O)C(F)(F)F.c1cnc(N2CCCC3(CCN(c4ncccn4)C3)C2)nc1 (configuration not stated),Percent Effect,"30.3 µM, […]",12.64%
CN1CCC2(CCCN(c3nccc(C(F)(F)F)n3)C2)CC1.O=C(O)C(F)(F)F,Percent Effect,"30.3 µM, […]",21.14%
CC(C)N1CCC2(CCCN(c3nccc(C(F)(F)F)n3)C2)CC1.O=C(O)C(F)(F)F,Percent Effect,"30.3 µM, […]",54.65%
O=C(c1ccccc1OCC1CC1)N1CCCC(n2ccnc2)C1 (configuration not stated),Percent Effect,"30 µM, 30.03 µM",5.028%
Cc1cc(C)n(-c2nc(NCCCO)c3c4c(sc3n2)CCCC4)n1,Percent Effect,"30.3 µM, […]",97.76%
Cc1cc(C)n(C2=NC(NCCC(C)C)c3c(sc4c3CCCC4)N2)n1 (configuration not stated),Percent Effect,"30.3 µM, […]",29.71%
Cc1nc(CN2CCCC2C(=O)OCc2ccccc2)oc1C (configuration not stated),Percent Effect,"30.3 µM, […]",0.6047%
Cc1cccc(-c2noc(CN3CCC(c4ccn[nH]4)CC3)n2)c1,Percent Effect,"30.3 µM, […]",43.8%
Cc1ccc(-c2noc(CN3CCC(c4ccn[nH]4)CC3)n2)cc1,Percent Effect,"30.3 µM, […]",12.54%
Fc1ccc(-c2noc(CN3CCC(c4cc[nH]n4)CC3)n2)cc1,Percent Effect,"30.3 µM, […]",54.52%
Cc1ccccc1-c1noc(CN2CCC(c3ccn[nH]3)CC2)n1,Percent Effect,"30.3 µM, […]",-17.93%
c1ccc(-c2cc(CN3CCC(c4ccn[nH]4)CC3)on2)cc1,Percent Effect,"30 µM, 30.03 µM",56.61%
c1cc(C2CCN(Cc3nc(C4CC4)no3)CC2)[nH]n1,Percent Effect,"30.3 µM, […]",12.31%
O=C1NCCN1C1CCN(Cc2nc(-c3ccc(F)cc3)no2)CC1,Percent Effect,30 µM,36.95%
CC1COCCN1Cc1nc(-c2ccc(F)cc2)no1 (configuration not stated),Percent Effect,30 µM,12.83%
c1ccc(-c2noc(CN3CCC(c4ccn[nH]4)CC3)n2)cc1,Percent Effect,"30 µM, 30.03 µM",52.27%
CC(C)c1cc(C(=O)NCCc2nc(-c3ccncc3)n[nH]2)[nH]n1,Percent Effect,"30.3 µM, […]",-0.4105%
Cc1cc(SC(C)(C)C)ccc1NC(C)C(=O)NC(N)=O (configuration not stated),Percent Effect,"30.3 µM, […]",-16.97%
Cc1nc(C2CCCC2)sc1C(N)=O,Percent Effect,"30.3 µM, […]",-15.57%
Cc1cnn(CC2CCCN2c2ncnc3ccsc23)c1 (configuration not stated),Percent Effect,30 µM,46.26%
CCCNC(=O)COc1cccc(-c2nc(C(C)C)no2)c1,Percent Effect,"30.3 µM, […]",13.17%
NCCc1nc(N[C@@H](CO)c2ccccc2)c2ccccc2n1,Percent Effect,"30.3 µM, […]",7.922%
CCC(Nc1nc(CCN)nc2ccccc12)c1cccs1 (configuration not stated),Percent Effect,"30.3 µM, […]",67.47%
CCC(Nc1nc(CCN)nc2ccccc12)c1cc(C)ccn1 (configuration not stated),Percent Effect,"30.3 µM, […]",19.32%
CC1c2ncc(Cn3cccn3)n2CCN1S(=O)(=O)C1CC1 (configuration not stated),Percent Effect,"30.3 µM, […]",4.524%
Cc1ccc2oc(CN3CCC(C(=O)O)(n4ccnc4)CC3)c(C)c2c1,Percent Effect,"30.3 µM, […]",21.21%
CN(C)C[C@@H]1C[C@@H]2CN(Cc3nccn3C)CC[C@@H]2N1CC1CC1,Percent Effect,"30.3 µM, […]",27%
CC(=O)N1CCN(c2ncnc3cc4c(cc23)OCCO4)CC1,Percent Effect,"30.3 µM, […]",39.4%
CC(C)C(=O)N1CCN(c2ncnc3cc4c(cc23)OCCO4)CC1,Percent Effect,"30.3 µM, […]",56.87%
CCC(=O)N1CCN(c2ncnc3cc4c(cc23)OCCO4)CC1,Percent Effect,"30.3 µM, […]",-95.64%
COc1cc2cc(C(=O)N[C@@H](C)C(=O)O)n(C)c2c(OC)c1OC,Percent Effect,"30 µM, 30.03 µM",2.156%
O=C(c1cccnc1)N1CCc2onc(CN3CCCC3)c2C1,Percent Effect,"30.3 µM, […]",14.82%
Cc1nnc2n1CCN(CC(O)CN1CCC(C)CC1)C2 (configuration not stated),Percent Effect,"30.3 µM, […]",33.92%
CCC(CN1CCCC1)n1cncc1-c1cnn(-c2ccc(F)cc2)c1.Cl (configuration not stated),Percent Effect,"30.3 µM, […]",14.1%
COc1c(C)cnc(CN(C)C2CCN(C3CCOCC3)CC2)c1C,Percent Effect,"30.3 µM, […]",38.73%
COc1c(C)cnc(CN(C)C2CCCCC2)c1C,Percent Effect,"30.3 µM, […]",77.94%
COc1c(C)cnc(CN(C)C2CCOC3(CCOCC3)C2)c1C (configuration not stated),Percent Effect,"30.3 µM, […]",5.753%
CC(Cn1cccn1)C(=O)N1CCCN(Cc2cscn2)CC1 (configuration not stated),Percent Effect,"30.3 µM, […]",10.45%
O=C(c1cccs1)N1CCc2c(nc(N3CCCC3)[nH]c2=O)C1,Percent Effect,"30.3 µM, […]",-25.29%
CN(C)C(=O)C1CCN(Cn2nc(-c3ccc(F)cc3)oc2=O)CC1,Percent Effect,30 µM,-5.064%
c1cnnc(N2CCCC(NCc3nc(-c4ccsc4)no3)C2)c1 (configuration not stated),Percent Effect,"30.3 µM, […]",12.92%
CN1CCN(c2ncc(CNCCCc3cccc(F)c3)cn2)CC1,Percent Effect,"30.3 µM, […]",20.79%
CC(NCc1cnc(N2CCN(C)CC2)nc1)c1ccc(F)cc1 (configuration not stated),Percent Effect,"30.3 µM, […]",58.55%
CC(NCc1ccncc1)c1ccc(N2CCN(C)CC2)c(F)c1.Cl (configuration not stated),Percent Effect,"30.3 µM, […]",-0.6983%
Cc1cccc2c1OCCCC2NCc1nccn1Cc1ccccc1 (configuration not stated),Percent Effect,"30.3 µM, […]",82.89%
Cn1ccnc1CNC1CCCOc2c1ccc1ccccc21 (configuration not stated),Percent Effect,"30.3 µM, […]",20.1%
Cc1ccc2c(c1)OCCCC2NCc1nccn1CC(C)C (configuration not stated),Percent Effect,"30.3 µM, […]",9.865%
Cc1ccc2c(c1)C(NCc1nccn1Cc1ccccc1)CCCO2 (configuration not stated),Percent Effect,"30.3 µM, […]",23.59%
c1ccc(Cn2ccnc2CNC2CCCOc3ccccc32)cc1 (configuration not stated),Percent Effect,"30.3 µM, […]",4.41%
Cc1ccc2c(c1)OCCCC2NCc1nccn1Cc1ccccc1 (configuration not stated),Percent Effect,"30.3 µM, […]",50.6%
Cc1noc([C@@]23CCO[C@@H]2CCN(C(=O)CCC(C)C)C3)n1,Percent Effect,"30.3 µM, […]",-4.868%
COCCN(CCC#N)S(=O)(=O)c1ccc(F)cc1Cl,Percent Effect,"30.3 µM, […]",-7.04%
Cc1nc(CNC(=O)Cn2nc(-c3ccc(F)cc3)oc2=O)cs1,Percent Effect,"30 µM, 30.03 µM",-4.773%
COc1ccc(-c2cn(CCSc3ncn[nH]3)nn2)cn1,Percent Effect,"30.3 µM, […]",35.9%
Cc1nn(C)c(C)c1CN(C(=O)c1cc(Cl)c[nH]c1=O)C(C)C,Percent Effect,"30.3 µM, […]",14.01%
Cc1ncc2c(n1)CCCC2NC(=O)c1ccc(Cn2cccn2)cc1 (configuration not stated),Percent Effect,"30.3 µM, […]",26.01%
COC(=O)Cn1c(=O)cc(C(F)F)c2c(C)nn(CC(F)F)c21,Percent Effect,"30.3 µM, […]",51.48%
CCCn1nc(C)c2c(C(F)F)cc(=O)n(CC(=O)O)c21,Percent Effect,"30.3 µM, […]",18.18%
Cc1nn(CC(F)F)c2c1c(C(F)F)cc(=O)n2CC(=O)O,Percent Effect,"30.3 µM, […]",-4.895%
CC1(C)CN(C(CNS(C)(=O)=O)c2ccc(Cl)cc2)CCO1 (configuration not stated),Percent Effect,"30.3 µM, […]",30.45%
O=C(Cc1ccc(F)cc1)N1CCn2c(Cn3cncn3)cnc2C1,Percent Effect,"30.3 µM, […]",5.226%
CCc1nc2n(n1)CC(NCc1nc(-c3ccccn3)no1)CC2 (configuration not stated),Percent Effect,30 µM,-15.89%
Cc1noc(C)c1CC(=O)N1CCCC(Cn2ccnc2C)C1 (configuration not stated),Percent Effect,"30.3 µM, […]",14.7%
Cc1nccn1CC1CCCN(C(=O)Cc2ccsc2)C1 (configuration not stated),Percent Effect,"30.3 µM, […]",72.54%
CC(=O)N1CC(C(=O)N2CCCC(Cn3ccnc3C)C2)C1 (configuration not stated),Percent Effect,"30.3 µM, […]",46.71%
COc1ccc(CN2CCN(S(=O)(=O)c3cc(C(=O)O)cs3)CC2)cc1,Percent Effect,"30.3 µM, […]",15%
Cn1cc(C(=O)N2CC[C@@H]3[C@@H]2CCN3c2ccccn2)cn1,Percent Effect,"30.3 µM, […]",28.1%
CC(=O)NCCCOc1c(C)cccc1Cl,Percent Effect,"30.3 µM, […]",16.58%
Cc1ccc(C(=O)N2CCC3(CCC(=O)N(CCN(C)C)C3)CC2)nc1,Percent Effect,"30.3 µM, […]",0.8363%
CCN1CCCC1Cn1ccc2ccc(C(=O)OC)cc2c1=O (configuration not stated),Percent Effect,"30.3 µM, […]",-29.19%
CCc1ccc2nc(NCCOCCO)cc(C)c2c1,Percent Effect,"30.3 µM, […]",19.28%
CCc1ccc2nc(NCC(O)CO)cc(C)c2c1 (configuration not stated),Percent Effect,"30.3 µM, […]",21.82%
CCc1ccc2nc(NCCCN(CCO)CCO)cc(C)c2c1,Percent Effect,"30.3 µM, […]",97.87%
CCc1ccc(CN2Cc3nccn3CC(Cn3cncn3)C2)o1.O=C(O)C(F)(F)F (configuration not stated),Percent Effect,"30.3 µM, […]",27.46%
COc1cccc(COCC(=O)N2CCC(CC(N)=O)CC2)c1,Percent Effect,"30 µM, 30.03 µM",-26.96%
Cc1c(C)n(-c2ccccn2)c2nc3c(c(N)c12)CCCCC3,Percent Effect,"30.3 µM, […]",70.72%
Cc1c(C)n(Cc2ccccn2)c2nc3c(c(N)c12)CCCCCC3,Percent Effect,"30.3 µM, […]",8.308%
Cc1c(C)n(-c2ccccn2)c2nc3c(c(N)c12)CCCC3,Percent Effect,"30 µM, 30.03 µM",43.5%
CC1CN(C)c2ccccc2CN1C(=O)c1ccc[nH]1 (configuration not stated),Percent Effect,"30 µM, 30.03 µM",18.04%
COCCn1cnc2ccc(NC(=O)c3ccc(OC)cc3)cc2c1=O,Percent Effect,"30.3 µM, […]",23.03%
Cn1ccnc1COc1ccc(COC(=O)C2CCCO2)cc1 (configuration not stated),Percent Effect,"30.3 µM, […]",-0.4672%
Cc1c(CC(C#N)C(=O)Nc2cccc(O)c2)cnn1C (configuration not stated),Percent Effect,"30.3 µM, […]",-22.11%
COc1ccc(Cl)cc1NC(=O)N1CCc2nc(NC(C)=O)sc2C1,Percent Effect,"30.3 µM, […]",55.24%
COC(=O)Nc1nc2c(s1)CN(C(=O)NCc1cccs1)CC2,Percent Effect,"30.3 µM, […]",-0.9773%
COc1ccc(Cl)cc1NC(=O)CN1CCc2nc(NC(C)=O)sc2C1,Percent Effect,"30.3 µM, […]",-8.893%

# Source: ChEMBL document CHEMBL3988442, “University of Dundee, Small-Polar-MMV Screening Library” (2021)
